Compounds without any hit were thinned out: in the full panel of roughly 83,000, 20% have a hit.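 Note: values are percent growth. 100 is the growth of untreated cells, values between 100 and 0 indicate rising inhibition; between -100 and 0 indicates cell death.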 Calls of active or inactive are those of the source. Rule for the calls: active = growth percent below 10; inactive = the rest.
How the values were obtained:
Assay in all cases: NCI-60 one-dose screen, 48 h (100 = growth as untreated, 0 = no growth, -100 = all killed)
Conditions in all cases: 10 µM unless noted
[1] = test system: NCI-H23 lung
[2] = test system: NCI-H226 lung
[3] = test system: NCI-H322M lung
[4] = test system: HOP-62 NSCLC
[5] = test system: NCI-H460 lung
[6] = test system: HOP-92 NSCLC
[7] = test system: NCI-H522 lung
[8] = test system: A549/ATCC NSCLC
[9] = test system: 786-0 renal
[10] = test system: COLO 205 colon
[11] = test system: DU-145 prostate
[12] = test system: K-562 leukemia
[13] = test system: MALME-3M melanoma
[14] = test system: MDA-MB-231 breast
[15] = test system: RXF 393 renal
[16] = test system: SF-268 CNS
[17] = test system: SF-295 CNS
[18] = test system: SF-539 CNS
[19] = test system: UACC-257 melanoma
[20] = test system: M14 melanoma

Measured: growth

CN1CCC(CNc2ccc3ncc(-c4cccc(OC(F)(F)F)c4)n3n2)CC1
inactive: [11] 22.5%
active: [1] -14.9% | [2] -8.6% | [3] 8.29% | [4] -53.1% | [5] -45.8% | [6] -56.8% | [7] -69.7% | [8] -38.4% | [9] -81.6% | [10] -88.6% | [12] -47.3% | [13] -90.2% | [14] -80.3% | [15] -70.7% | [16] -33.1% | [17] -71.2% | [18] -91.4% | [19] -87.4% | [20] -73.3%

Cc1cn(-c2cc(NC(=O)c3ccc(C)c(Nc4nccc(-c5cnccn5)n4)c3)cc(C(F)(F)F)c2)cn1
active: [12] 4.39%
inactive: [1] 73% | [2] 86.9% | [3] 95.3% | [4] 55.9% | [5] 61.7% | [6] 89% | [7] 43.1% | [8] 62.5% | [9] 97.7% | [10] 25.3% | [11] 82.2% | [13] 16.6% | [14] 55.4% | [15] 129% | [16] 65.1% | [17] 93.9% | [18] 98.2% | [19] 38.4% | [20] 18.7%

COc1c(OCCCN2CCOCC2)ccc2c3n(c(=NC(=O)c4cnc(N)nc4)nc12)CCN3
active: [3] -12.6% | [5] 9.88% | [6] -14.6% | [7] 9.59% | [8] -5.58% | [9] -4.92% | [10] -18.6% | [13] -21.2% | [15] -40.7% | [17] -15.4% | [18] -51.5% | [19] -13.8%
inactive: [1] 20.6% | [2] 23.7% | [4] 12.4% | [11] 21.8% | [12] 21.8% | [14] 17.1% | [16] 24.6% | [20] 10.4%

CC[C@@H]1C(=O)N(C)c2cnc(Nc3ccc(C(=O)NC4CCC(N5CCN(CC6CC6)CC5)CC4)cc3OC)nc2N1C(C)C (stereo not given in full)
inactive: [2] 49.7% | [3] 23.3% | [6] 20.7% | [11] 14.6% | [16] 11.2%
active: [1] -1.19% | [4] -29.7% | [5] 1.14% | [7] -52.8% | [8] -6.16% | [9] -80.2% | [10] -61.9% | [12] -6.16% | [13] -80.6% | [14] 5.19% | [15] -30.4% | [17] -36.2% | [18] -85.7% | [19] -67.3% | [20] -57.7%

CC(C)NC[C@@H](C(=O)N1CCN(c2ncnc3c2[C@H](C)C[C@H]3O)CC1)c1ccc(Cl)cc1
inactive: [1] 58.7% | [2] 56.2% | [3] 55.6% | [4] 54% | [5] 29.3% | [7] 53% | [8] 38% | [10] 20.2% | [11] 67.8% | [12] 64.7% | [13] 60.1% | [14] 87.6% | [16] 57.7% | [17] 19.9% | [19] 42.8% | [20] 69.9%
active: [6] 2.39% | [9] 4.37% | [15] -24.8% | [18] 2.83%

COc1cc(N2CCC(N(C)C)CC2)ccc1Nc1ncc(Cl)c(Nc2ccccc2P(C)(C)=O)n1
inactive: [12] 12.5% | [13] 32% | [17] 27.7% | [19] 17.2% | [20] 10.3%
active: [1] 5.53% | [2] -44.3% | [3] -9.57% | [4] -4.93% | [5] 7% | [6] -60.2% | [7] -39.4% | [8] -35.8% | [9] -20.6% | [10] -62.7% | [11] 0.609% | [14] 5.47% | [15] -60.1% | [16] -26.8% | [18] -49.3%

CCN1CCN(Cc2ccc(-c3cc4c(N[C@H](C)c5ccccc5)ncnc4[nH]3)cc2)CC1
active: [3] -2.25% | [7] 6.19% | [10] -21.4% | [12] 5.11% | [13] 1.62% | [19] -5.38% | [20] 7.83%
inactive: [1] 42.3% | [2] 50.9% | [4] 28.5% | [5] 21.9% | [6] 21.4% | [8] 17.5% | [9] 50.3% | [11] 40.5% | [14] 30.3% | [15] 26.4% | [16] 52% | [17] 68.8% | [18] 60.5%

CC(=O)CC1CCCC1c1ccc2ccccc2c1 (stereo not given)
inactive: [1] 96.3% | [2] 95.2% | [3] 96.2% | [4] 96.6% | [5] 101% | [6] 99.7% | [7] 93.5% | [8] 95.6% | [9] 101% | [10] 99.4% | [11] 107% | [12] 104% | [13] 99.1% | [14] 102% | [15] 109% | [16] 102% | [17] 106% | [18] 95.8% | [19] 97.8% | [20] 109%

Source: PubChem BioAssay (NCI)
